Data published in PubChem BioAssay (EPA / NIEHS).
The source made the active and inactive calls. The calls were made as follows: active = hit-call score of the fitted dose curve at least 0.9, where 1 is the maximum; inactive = score below 0.9.

Experiments:
Conditions in all cases: mRNA level, 48 h; actives raise or lower the signal
[1] = read-out: Cytochrome P450 7A1 (Homo sapiens) (UniProt P22680); test: LTEA_HepaRG_CYP7A1: Life Technologies and Expression Analysis (LTEA) Assay for Cytochrome P450 7A1 (CYP7A1) using HepaRG (AID 2283496)
Outline: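 Gene expression endpoint in human HepaRG liver cells treated for 48 h with test chemicals (up to 100 uM, 0.5% DMSO). Values come from bidirectional concentration-response fitting versus DMSO.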

[2] = read-out: Glutathione S-Transferase (GSTA2), GSTA2 (gene 2939); test: LTEA_HepaRG_GSTA2: Life Technologies and Expression Analysis (LTEA) Assay for Glutathione S-Transferase (GSTA2) using HepaRG (AID 2283497)
Outline: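 Differentiated human HepaRG cells were exposed in duplicate for 48 h in serum-free induction medium, 8 points from 100 uM top in half-log steps, 0.5% DMSO. GSTA2 mRNA was measured by TaqMan qRT-PCR, normalized to ACTB, GAPDH and POLR2A; bidirectional fit versus DMSO.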

[3] = read-out: Glutamate-cysteine ligase catalytic (GCLC), GCLC (gene 2729); test: LTEA_HepaRG_GCLC: Life Technologies and Expression Analysis (LTEA) Assay for Glutamate-cysteine ligase catalytic (GCLC) using HepaRG (AID 2283498)
Outline: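 Differentiated HepaRG cells exposed 48 h in serum-free induction medium, eight-point half-log series topping at 100 uM in 0.5% DMSO, duplicates. GCLC mRNA by qRT-PCR normalized to ACTB, GAPDH and POLR2A, fitted bidirectionally versus DMSO.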

[4] = read-out: growth arrest and DNA damage 45 (GADD45G), GADD45G (gene 10912); test: LTEA_HepaRG_GADD45G: Life Technologies and Expression Analysis (LTEA) Assay for growth arrest and DNA damage 45 (GADD45G) using HepaRG (AID 2283499)
Outline: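 GADD45G transcript level by qRT-PCR (housekeeping-normalized: ACTB, GAPDH, POLR2A) after 48 h chemical treatment of a single HepaRG lot in serum-free induction medium; eight-point half-log series up to 100 uM in 0.5% DMSO, duplicates, up- or down-regulation scored.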

[5] = read-out: Glutathione S-transferase M3 (GSTM3), GSTM3 (gene 2947); test: LTEA_HepaRG_GSTM3: Life Technologies and Expression Analysis (LTEA) Assay for Glutathione S-transferase M3 (GSTM3) using HepaRG (AID 2283501)
Outline: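 GSTM3 transcript levels came from Fluidigm TaqMan qRT-PCR normalized to three housekeeping genes, fitted in both directions against DMSO. HepaRG cultures received chemicals for 48 h in serum-free induction medium (0.5% DMSO), 8 half-log concentrations up to 100 uM, duplicate.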

[6] = read-out: Heat shock 70 kDa protein 1 (HSPA1A), gene 3303; test: LTEA_HepaRG_HSPA1A: Life Technologies and Expression Analysis (LTEA) Assay for Heat shock 70 kDa protein 1 (HSPA1A) using HepaRG (AID 2283502)
Outline: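 HSPA1A induction in human HepaRG liver cells is measured after 48 h of chemical treatment (100 uM maximum, 0.5% DMSO vehicle). Expression comes from qRT-PCR normalized to endogenous controls.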

[7] = read-out: Hypoxia-inducible factor 1-alpha (Homo sapiens) (UniProt Q16665); test: LTEA_HepaRG_HIF1A: Life Technologies and Expression Analysis (LTEA) Assay for Hypoxia-inducible factor 1 (HIF1A) Trancription factor using HepaRG (AID 2283503)
Outline: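 HepaRG, 48 h exposure, 8-pt half-log series from 100 uM, 0.5% DMSO vehicle, duplicates. Readout: HIF1A transcript by qRT-PCR (Fluidigm array), housekeeping-normalised. Bidirectional curve fit vs DMSO baseline.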

[8] = read-out: HGF (gene 3082); test: LTEA_HepaRG_HGF: Life Technologies and Expression Analysis (LTEA) Assay for Hepatocyte Growth Facto (HGF) using HepaRG (AID 2283505)
Outline: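 HGF transcript was quantified by TaqMan qRT-PCR against three housekeeping genes after 48 h treatment of HepaRG cells. Exposure ran in duplicate over eight half-log steps topping at 100 uM in 0.5% DMSO vehicle.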

[9] = read-out: Insulin Like Growth Factor 1 (IGF1), IGF1 (gene 3479); test: LTEA_HepaRG_IGF1: Life Technologies and Expression Analysis (LTEA) Assay for Insulin Like Growth Factor 1 (IGF1) using HepaRG (AID 2283506)
Outline: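 Using human HepaRG liver cells, IGF1 transcript induction or suppression is measured 48 h after dosing across eight concentrations capped at 100 uM. Values derive from bidirectional concentration-response fitting with DMSO as baseline.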

[10] = read-out: Intercellular Adhesion Molecule 1 (ICAM1), ICAM1 (gene 3383); test: LTEA_HepaRG_ICAM1: Life Technologies and Expression Analysis (LTEA) Assay for Intercellular Adhesion Molecule 1 (ICAM1) using HepaRG (AID 2283507)
Outline: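 ICAM1 transcript levels measured by qRT-PCR, normalized to three housekeeping genes (ACTB, GAPDH, POLR2A), after 48 h chemical exposure of HepaRG cells. Duplicate eight-point half-log series from 100 uM in 0.5% DMSO; gain or loss fitted against vehicle.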

[11] = read-out: Insulin-like growth factor-binding protein 1 (IGFBP1), IGFBP1 (gene 3484); test: LTEA_HepaRG_IGFBP1: Life Technologies and Expression Analysis (LTEA) Assay for Insulin-like growth factor-binding protein 1 (IGFBP1) using HepaRG (AID 2283508)
Outline: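 Read-out is qRT-PCR transcript level normalized to three housekeeping genes, fitted in both directions against 0.5% DMSO. Differentiated HepaRG cells received eight half-log concentrations (top 100 uM) in duplicate for 48 h in serum-free induction medium.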

[12] = read-out: Interleukin 6 (IL6), IL6 (gene 3569); test: LTEA_HepaRG_IL6: Life Technologies and Expression Analysis (LTEA) Assay for Interleukin 6 (IL6) using HepaRG (AID 2283509)
Outline: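 HepaRG cells exposed in duplicate for 48 h to eight half-log concentrations, top 100 uM, in 0.5% DMSO serum-free induction medium. mRNA measured by qRT-PCR, normalized to ACTB, GAPDH and POLR2A. Bidirectional fit versus DMSO.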

[13] = read-out: Interleukin 6 Receptor (IL6R), IL6R (gene 3570); test: LTEA_HepaRG_IL6R: Life Technologies and Expression Analysis (LTEA) Assay for Interleukin 6 Receptor (IL6R) using HepaRG (AID 2283510)
Outline: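 Concentration-response in human liver HepaRG cells: eight concentrations from 100 uM downward by half-logs, 48 h exposure, 0.5% DMSO vehicle. IL6R mRNA change measured by qRT-PCR and fitted in both directions relative to vehicle.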

[14] = read-out: Potassium channel subfamily K member 1 (KCNK1), KCNK1 (gene 3775); test: LTEA_HepaRG_KCNK1: Life Technologies and Expression Analysis (LTEA) Assay for Potassium channel subfamily K member 1 (KCNK1) using HepaRG (AID 2283511)
Outline: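 Differentiated HepaRG cells, 48 h exposure in serum-free induction medium with 0.5% DMSO; 8 concentrations, half-log from 100 uM, duplicate. KCNK1 mRNA by qRT-PCR, normalized to ACTB, GAPDH, POLR2A; bidirectional fit vs DMSO.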

[15] = read-out: Lipase C (LIPC), LIPC (gene 3990); test: LTEA_HepaRG_LIPC: Life Technologies and Expression Analysis (LTEA) Assay for Lipase C (LIPC) using HepaRG (AID 2283514)
Outline: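 HepaRG cells, 48 h after plating, treated in duplicate for 48 h in serum-free induction medium over 8 half-log concentrations from 100 uM, 0.5% DMSO. LIPC mRNA by TaqMan qRT-PCR normalized to ACTB/GAPDH/POLR2A; bidirectional fit versus DMSO.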

[16] = read-out: 3-Hydroxy-3-Methylglutaryl-CoA Synthase 2 (HMGCS2), HMGCS2 (gene 3158); test: LTEA_HepaRG_HMGCS2: Life Technologies and Expression Analysis (LTEA) Assay for 3-Hydroxy-3-Methylglutaryl-CoA Synthase 2 (HMGCS2) using HepaRG (AID 2283504)
Outline: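 Readout is HMGCS2 transcript by qRT-PCR, housekeeping-normalised (ACTB/GAPDH/POLR2A) and fitted bidirectionally against 0.5% DMSO. Differentiated HepaRG cells received chemicals 48 h, duplicate wells, eight half-log concentrations topping at 100 uM.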

[17] = read-out: Keratin 19 (KRT19), KRT19 (gene 3880); test: LTEA_HepaRG_KRT19: Life Technologies and Expression Analysis (LTEA) Assay for Keratin 19 (KRT19) using HepaRG (AID 2283512)
Outline: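 KRT19 transcript measured by TaqMan qRT-PCR, referenced to three housekeeping genes, after HepaRG cells received test chemicals for 48 h. Eight half-log concentrations, top 100 uM, 0.5% DMSO vehicle; increases and decreases both fitted.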

[18] = read-out: JUN Transcription Factor, JUN (gene 3725); test: LTEA_HepaRG_JUN: Life Technologies and Expression Analysis (LTEA) Assay for JUN Transcription Factor using HepaRG (AID 2283513)
Outline: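 Human HepaRG liver cells receive test chemicals in 0.5% DMSO for 48 h across an eight-point range topping at 100 uM. Expression changes in JUN are scored in both directions against the DMSO vehicle.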

Sequence of Hypoxia-inducible factor 1-alpha (Homo sapiens) (Q16665 whole entry, looked up): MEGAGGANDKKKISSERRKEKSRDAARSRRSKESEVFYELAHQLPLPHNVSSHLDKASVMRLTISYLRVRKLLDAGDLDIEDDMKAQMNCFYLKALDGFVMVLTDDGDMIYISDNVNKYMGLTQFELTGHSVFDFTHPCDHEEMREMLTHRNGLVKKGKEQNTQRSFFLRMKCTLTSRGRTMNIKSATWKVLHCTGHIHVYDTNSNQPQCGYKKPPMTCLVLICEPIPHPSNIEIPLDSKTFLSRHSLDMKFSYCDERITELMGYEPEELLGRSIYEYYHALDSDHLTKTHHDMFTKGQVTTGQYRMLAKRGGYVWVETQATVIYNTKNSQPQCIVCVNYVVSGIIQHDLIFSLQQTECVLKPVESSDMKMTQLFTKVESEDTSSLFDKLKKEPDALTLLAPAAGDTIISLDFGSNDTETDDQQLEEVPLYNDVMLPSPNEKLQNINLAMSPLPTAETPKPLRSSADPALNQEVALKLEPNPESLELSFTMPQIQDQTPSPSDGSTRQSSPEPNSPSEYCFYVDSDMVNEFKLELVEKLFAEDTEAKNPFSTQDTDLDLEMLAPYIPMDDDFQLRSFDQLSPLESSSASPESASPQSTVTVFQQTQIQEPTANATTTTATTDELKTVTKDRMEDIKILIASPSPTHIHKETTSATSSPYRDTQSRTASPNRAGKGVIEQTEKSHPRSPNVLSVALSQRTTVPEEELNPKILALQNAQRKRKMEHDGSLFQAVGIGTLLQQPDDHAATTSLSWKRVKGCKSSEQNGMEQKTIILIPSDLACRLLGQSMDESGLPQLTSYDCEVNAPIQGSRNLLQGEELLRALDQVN

For `CCOP(=S)(OCC)Oc1ccc2c(C)c(Cl)c(=O)oc2c1`, the AC50 [1] was 15.5 µM (active), the AC50 [2] was 82 µM (active) and the outcome [3] was “inactive”. For the same compound, the AC50 [4] was 50 µM (active), the outcome [5] was “inactive” and the outcome [6] was “inactive”. For the same compound, the outcome [7] was “inactive”, the outcome [8] was “inactive” and the AC50 [9] was 33.8 µM (active). The outcome [10] was “inactive”, the AC50 [11] was 21.5 µM (active) and the outcome [12] was “inactive”. For the same compound, the outcome [13] was “inactive”, the outcome [14] was “inactive” and the AC50 [15] was 74.7 µM (active).
With `Nc1c(Cl)cc([N+](=O)[O-])cc1Cl` the AC50 [1] was 50 µM (active), the AC50 [2] was 64.7 µM (active) and the AC50 [3] was 88 µM (active). The AC50 [4] was 50 µM (active), the AC50 [5] was 50 µM (active) and the AC50 [6] was 26.8 µM (active). The AC50 [7] was 86.6 µM (active), the AC50 [16] was 50 µM (active) and the outcome [8] was “inactive”. The outcome [9] was “inactive”, the outcome [10] was “inactive” and the AC50 [11] was 23.7 µM (active). The outcome [12] was “inactive”, the AC50 [13] was 28.2 µM (active) and the outcome [14] was “inactive”. The AC50 [17] was 6.97 µM (active) and the AC50 [15] was 75.3 µM (active).
With `CCOC(=O)COc1cc(-c2nn(C)c(OC(F)F)c2Cl)c(F)cc1Cl` the outcome [1] was “inactive”, the outcome [2] was “inactive” and the outcome [3] was “inactive”. For the same compound, the outcome [4] was “inactive”, the outcome [5] was “inactive” and the outcome [6] was “inactive”. For the same compound, the outcome [7] was “inactive”, the outcome [16] was “inactive” and the outcome [8] was “inactive”. For the same compound, the outcome [9] was “inactive”, the outcome [10] was “inactive” and the outcome [11] was “inactive”. The outcome [12] was “inactive”, the outcome [13] was “inactive” and the outcome [14] was “inactive”. For the same compound, the outcome [18] was “inactive” and the outcome [15] was “inactive”.
